Assay outcomes as filed in PubChem BioAssay.
Shiga inhibitor: A qHTS for Small Molecule Inhibitors of Shiga Toxin; Vero cells, Shiga toxin protein synthesis inhibition reporter; inhibition, % at 38.7 µM; 290,000 compounds, 9.2% hits; in the data active = inhibition mostly above about 28%, no sharp cut-off; inactive = mostly below about 43%; note: 0% is about no effect
NS1 inh: qHTS Assay for Inhibitors of Influenza NS1 Protein Function. Potency, µM (doses to about 46.1 µM), inactives show at the top dose activity, positive = more growth. 270,000 compounds, 0.4% hits; calls by dose curve; note: potency is the fitted concentration of half-maximal effect; actives are rising curves; nearly all actives have a fitted effect of over 50% in size
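A cell-based growth assay was used: compounds that relieve NS1-induced slow growth of budding yeast raise OD600. Assay medium was yeast nitrogen base with ammonium sulphate and -URA supplement, pH 6.0, with 2% galactose.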
Pf growth 96h: Primary qHTS for delayed death inhibitors of the malarial parasite plastid, 96 hour incubation | P. falciparum luciferase reporter growth, 96 h | Potency, µM (highest dose often 28.7 µM), for the others: at the highest dose activity change, negative = inhibition, usual class: inhibitors | 320,000 compounds, 6.9% hits; note: potency is the fitted concentration of half-maximal effect; % is set by controls: 0 for no effect and ±100 for the full control effect
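96 h incubation, 37 C, 5% CO2, of luciferase-reporter P. falciparum-infected RBCs (2% hematocrit, 0.05% parasitemia final) with test compounds; endpoint luminescence.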
Pf growth 48h: Primary qHTS for delayed death inhibitors of the malarial parasite plastid, 48 hour incubation. P. falciparum luciferase growth in erythrocytes, 48 h. Potency, µM (doses to about 28.7 µM), inactives show at the top dose activity change, negative = inhibition, most hits filed as inhibitors. 310,000 compounds, 5.9% hits; note: potency is the fitted concentration of half-maximal effect; % is set by controls: 0 for no effect and ±100 for the full control effect
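Luciferase-expressing parasites in RBCs, 2% Hct / 0.1% parasitemia final; RPMI 1640 + 0.5% Albumax; 37 C, 5% CO2, one generation; luminescence read-out, lower signal = inhibition.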
Cycloheximide cs: Cycloheximide Counterscreen for Small Molecule Inhibitors of Shiga Toxin; 300,000 compounds, 12% hits; max response, %; cell reporter, cycloheximide protein synthesis inhibition counterscreen; AID 2314, 2010; in the data active = max response mostly above about 13%, no sharp cut-off; inactive = mostly below about 14%; note: read at 38.3 µM for the half of the compounds with a filed dose; 0% is about no effect
An asterisk follows results filed as active; ? = inconclusive; nt = no result given; [ ] = remark or other dose. Only some compounds are listed: those with a hit (about 21% of all), similar ones and a draw of the others. Unless noted, calls come from the whole dose curve; as a rule, active = well fitted inhibition curve with a large enough effect; inconclusive = small, poorly fitted or top-dose-only effect, or another doubt; inactive = no such curve, though single readings can be large or run the other way.

SMILES | Shiga inhibitor | NS1 inh | Pf growth 96h | Pf growth 48h | Cycloheximide cs
COc1ccccc1Nc1cc(C(=O)NCCCN2CCOCC2)c2ccccc2n1 | 9 | -15% | 0.93µM* | nt | 3
COc1cc(SC)ccc1C(=O)OCC(=O)NC(=O)NC(C)C | -7 | 2% | 60% | 9% | 17*
CNC(=O)c1[nH]cnc1C(=O)Nc1ccc(Cl)cc1 | 40 | 2% | 31% | 6% | 28*
CN(Cc1cccs1)C(=O)CCc1c[nH]c2ccccc12 | 60 | nt | 30% | 7% | 16*
Cc1c(C(=O)NCc2ccc(F)cc2)c(-c2ccccc2)nn1-c1ccccc1 | -6 | 6% | 5.9µM* | nt | -4
Cc1ccsc1/C=N/Nc1ccc(F)cc1F | 91* | -7% | ? | ? | 44*
COc1ccccc1C(=O)OC(C)CN1CCN(C)CC1 (centres undefined) | -10 | 5% | ? | ? | -1
CC(CC(=O)Nc1cccnc1)c1ccccc1 (centres undefined) | -7 | -3% | ? | 11% | -2
Cc1ccc(NC(=O)COC(=O)C2CC3C=CC2C3)cc1S(=O)(=O)N1CCCCC1 (centres undefined) | -8 | 6% | ? | -20% | -1
COc1ccc(OC)c(C(=O)C2COC(=O)C2)c1 (centres undefined) | 6 | 0% | 49% | 10µM* | -1
CCCCOc1ccc(CCC(=O)N/N=C/c2ccco2)cc1 | 11 | -4% | -22% | ? | 12*
Cc1cccc(NC(=O)C2CCN(C(=O)c3ccc(Cl)cc3)CC2)n1 | nt | nt | 7% | ? | nt
CCOc1ccccc1NC(=O)c1cnc(NS(=O)(=O)c2ccccc2)nc1 | -14 | 2% | ? | 3% | -3
CCOc1ccc2nc(NC(NC(C)=O)(C(=O)OC)C(F)(F)F)sc2c1 (centres undefined) | -16 | -9% | 7.4µM* | 5% | 5
COc1cccc2cc(C(=O)c3ccccc3)oc12 | 166* | -36% | -29% | 32% | 68*
O=S(=O)(NCCc1ccccn1)c1ccc(F)c(F)c1 | -7 | 2% | 5.2µM* | 13% | -2
Cc1ccc(-c2csc(NC(=O)CSc3nc(C)cs3)n2)cc1 | 111* | 8% | 68% | 174% | 42*
Cn1c(-c2ccccc2)cnc1NCc1ccc(-c2ccccc2)cc1 | -3 | -51% | ? | 26% | -2
CC(=O)c1ccc(N2CCN(CC(O)COC(c3ccccc3)c3ccccc3)CC2)cc1 (centres undefined) | -4 | 3% | -7% | ? | -6
Cc1nnc(SCC(=O)N2CCCc3ccccc32)[nH]c1=O | 14 | 8% | -24% | nt | 23*
CN1/C(=C/c2cccc[n+]2C)Sc2ccccc21 | 23 | -6% | 3% | 1.2µM* | 7
CCOC(=O)c1sc2ncnc(NCC(c3cccs3)N(C)C)c2c1C (centres undefined) | 40 | 0% | -51% | nt | 24*
COc1cc(OC)cc(C(=O)NC(=S)NCCc2ccccc2)c1 | 47 | 19% | -19% | -10% | 14*
COc1cccc(NC(=O)Nc2cccs2)c1 | 41 | 17% | 3% | ? | 24*
Cc1onc(-c2ccccc2Cl)c1C(=O)Nc1cccc2cccnc12 | -12 | -63% | ? | 9.3µM* | -1
SMILES | Shiga inhibitor | NS1 inh | Pf growth 96h | Pf growth 48h | Cycloheximide cs
CC1CC(C)CN(CCCNC(=O)c2c(O)nc3ccccn3c2=O)C1 (centres undefined) | nt | nt | ? | 4.1µM* | nt
CC(C)(C)n1nc2c(c1NC(=O)Cc1ccccc1)CS(=O)(=O)C2 | 38 | nt | 0% | 9% | -5
CC(=O)COC(=O)c1cccc(N2C(=O)C3C4C=CC(C4)C3C2=O)c1 (centres undefined) | -16 | -18% | 13µM* | -7% | -6
C=CCNC(=O)N[C@@H](Cc1ccccc1)C(=O)OC | -1 | 0% | ? | ? | -1
Cc1ccc(S(=O)(=O)NCC(=O)N/N=C/c2ccccc2O)cc1 | 11 | -3% | 8% | ? | -4
CCN1C(=O)/C(=C\c2cn(-c3ccccc3)nc2-c2cccnc2)SC1=S | -1 | 1% | ? | 12µM* | -3
O=C(C1CCN(S(=O)(=O)c2cccs2)CC1)N1CCCC(C(F)(F)F)C1 (centres undefined) | 33 | 8% | 276% | -13% | 17*
Cc1ccsc1/C=N/Nc1ncc(Cl)cc1Cl | 119* | -78% | -101% | nt | 32*
O=C(COc1ccc(S(=O)(=O)N2CCCCC2)cc1)NCc1ccncc1 | -29 | -6% | -1% | -12% | -1
N#Cc1c2c(c(NCc3cccnc3)n3c1nc1ccccc13)CCC2 | -5 | -8% | nt | 2.9µM* | -2
COc1ccc(CNC(=O)CN2CCC(NC(=O)c3ccc(OC)cc3)CC2)cc1 | 36 | 0% | 0% | -8% | -3
COC(=O)c1c(C)oc(C)c1S(=O)(=O)NCc1cccs1 | -3 | -6% | 3% | 1% | 2
O=C(NCc1cccs1)c1cccc(S(=O)(=O)N2CCCCC2)c1 | -18 | -10% | nt | -12% | 0
CCCCn1c(=O)[nH]c(=O)c2c1nc(-c1ccc3ccccc3c1)n2CC | -14 | nt | ? | -28% | 1
O=[N+]([O-])c1ccc(NC(=S)N2CCc3ccccc3C2)cc1 | 14 | -26% | 3% | -25% | 12
N#CC1=C(N)NC(SCC(=O)c2ccc(Br)cc2)=C(C#N)C12CCCCC2 | 14 | -7% | 15µM* | ? | -4
CN(C)CCN(Cc1ccccc1)c1nccc(N(C)C)c1C#N | -9 | -3% | ? | nt | -1
Cc1nn(C)cc1C(C(=O)NC1CCCCC1)N(C(=O)Cc1cccs1)c1ccc(F)cc1 (centres undefined) | -11 | 5% | 22% | 0% | -1
COc1ccc2nc(Nc3nc4cc5c(cc4s3)OCO5)sc2c1 | 64* | 16% | -4% | -10% | 23*
CSCCC(N=C(NS(=O)(=O)c1ccccc1)c1ccccc1)C(=O)O (centres undefined) | 35 | 3% | 15% | 16% | 0
COc1cccc(NC(=O)[C@@H]2CCCN2C(=O)[C@@H]2Cc3ccccc3CN2C(=O)OC(C)(C)C)c1 | 52 | 5% | ? | ? | 20*
NC(=O)c1cccc(CS(=O)(=O)c2ccc(Cl)cc2)c1 | -8 | 2% | -1% | 10% | -2
COc1cccc(/C=N\NS(=O)(=O)c2ccccc2)c1OC | -26 | 8% | ? | 13% | -2
O=C(NCCc1ccccc1F)C1CCC(=O)N(CCCN2CCCC2=O)C1 (centres undefined) | -1 | 6% | ? | 10% | 2
